Most compounds without a hit are left out; they make up all but 7.6% or so of the library.
SW480 rerep: inducers of DNA re-replication in SW480 colon cancer cells. SW480 DNA re-replication, Hoechst DNA content imaging, 48 h. Potency, µM (highest dose often 46.1 µM), inactives show at the highest dose re-replication activation, hits mostly activators. 1.8% of 340,000 active. AID 624297; also: potency is read from the fitted curve at half-maximal effect; % of control where 0% means no effect; nearly all actives have a fitted effect of over 55% in size
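Per well, 250 cells were exposed to pinned compound for 48 hr. Nuclear DNA was visualised with Hoechst (40 min, 37 C) and total object intensity recorded by fluorescence scanning.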
KCNH2 3.1 inh: blocks the human KCNH2 3.1 channel isoform | 0.95% of 340,000 active | U2OS KCNH2 3.1, thallium flux FluxOr; stronger effect = lower value | activity change, % (tested at about 1.8 µM) | AID 720553;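 active = maximum activity change below -70%; inconclusive = maximum activity change from -70% to -50%; inactive = maximum activity change above -50%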;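 also: thallium influx rate constant from kinetic fluorescence after stimulation buffer; % is scaled to controls: 0 for no effect and ±100 for the full control effect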
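FluxOr-based Tl+ influx in U2OS cells transduced with KCNH2 3.1 virus; rate constants normalized to DMSO controls.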
hERG WT inh: KCNH2 (human, wildtype) channel inhibition | activity change, % at 1.84 µM | U2OS, BacMam KCNH2, thallium flux FluxOr; stronger effect = lower value | 0.37% of 340,000 active;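 active = maximum activity change below -70%; inconclusive = maximum activity change between -70% and -50%; inactive = maximum activity change above -50%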; also: % is scaled to controls: 0 for no effect and ±100 for the full control effect
Target sequence (Q12809 whole entry, looked up): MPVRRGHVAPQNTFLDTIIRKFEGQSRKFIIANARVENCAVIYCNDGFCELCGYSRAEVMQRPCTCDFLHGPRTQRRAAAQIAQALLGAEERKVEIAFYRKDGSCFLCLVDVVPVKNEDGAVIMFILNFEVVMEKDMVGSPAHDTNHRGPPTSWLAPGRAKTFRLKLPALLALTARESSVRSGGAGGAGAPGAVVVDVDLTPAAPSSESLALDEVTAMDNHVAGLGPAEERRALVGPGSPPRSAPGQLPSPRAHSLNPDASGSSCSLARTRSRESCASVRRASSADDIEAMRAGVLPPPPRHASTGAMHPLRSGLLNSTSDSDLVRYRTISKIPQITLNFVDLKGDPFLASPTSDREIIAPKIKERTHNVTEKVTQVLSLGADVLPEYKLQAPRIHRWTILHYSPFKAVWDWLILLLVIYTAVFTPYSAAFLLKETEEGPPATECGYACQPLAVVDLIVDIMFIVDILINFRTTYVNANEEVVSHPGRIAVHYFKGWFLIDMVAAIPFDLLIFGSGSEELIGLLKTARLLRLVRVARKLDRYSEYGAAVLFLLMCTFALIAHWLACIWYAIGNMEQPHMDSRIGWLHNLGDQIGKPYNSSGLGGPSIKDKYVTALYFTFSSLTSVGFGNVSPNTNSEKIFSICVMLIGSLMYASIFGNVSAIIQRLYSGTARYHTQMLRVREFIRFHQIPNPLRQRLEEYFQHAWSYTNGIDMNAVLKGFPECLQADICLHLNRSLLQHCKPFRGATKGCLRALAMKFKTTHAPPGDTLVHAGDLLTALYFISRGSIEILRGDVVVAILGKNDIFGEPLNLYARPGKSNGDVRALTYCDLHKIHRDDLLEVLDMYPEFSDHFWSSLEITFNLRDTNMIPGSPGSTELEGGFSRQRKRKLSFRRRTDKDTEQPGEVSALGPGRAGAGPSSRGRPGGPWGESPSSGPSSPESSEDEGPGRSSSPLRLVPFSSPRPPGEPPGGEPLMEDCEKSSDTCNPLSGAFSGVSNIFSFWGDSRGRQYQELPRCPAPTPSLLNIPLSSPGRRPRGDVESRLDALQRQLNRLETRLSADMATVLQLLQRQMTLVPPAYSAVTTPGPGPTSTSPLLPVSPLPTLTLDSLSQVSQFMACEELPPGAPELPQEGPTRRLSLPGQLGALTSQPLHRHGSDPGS
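U2OS cells were transduced with wild-type KCNH2 virus (2.03 x 10^8 / mL) for 4 h at room temperature, then cultured overnight at 37 C. Thallium flux was read with FluxOr dye. Rate constants were normalized to DMSO controls.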
KB-V1 MDR tox: KB-V1 MDR subline cytotoxicity; Potency, µM (doses to about 46.1 µM), usual class: cytotoxic; KB-V1 MDR cells viability, CellTiter-Glo, 72 h; 3.4% of 400,000 active; AID 1347076; also: potency is read from the fitted curve at half-maximal effect; % is scaled to controls: 0 for no effect and ±100 for the full control effect; nearly all actives have a fitted effect of over 60% in size
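Cytotoxicity toward P-gp-expressing KB-V1 cells was determined as loss of CellTiter-Glo luminescence after 72 h at 37 degrees C. Compounds were tested in quantitative HTS format across a concentration range, with curves fitted to normalized data.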
KB-3-1 tox: KB-3-1 parental cell cytotoxicity; Potency, µM (highest dose often 46.1 µM), usual class: cytotoxic; KB-3-1 viability, CellTiter-Glo ATP luminescence, 72 h; 1.4% of 400,000 active; also: potency is read from the fitted curve at half-maximal effect; % is scaled to controls: 0 for no effect and ±100 for the full control effect; nearly all actives have a fitted effect of over 60% in size
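Cytotoxicity measured as CellTiter-Glo luminescence after 72 h at 37 C. Compound titrations were pinned onto drug-naive KB-3-1 parental adenocarcinoma cells grown in DMEM with 10% FBS, and normalized data fitted to concentration-response curves.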
MCF10A rerep: induces DNA re-replication in MCF 10a normal breast cells. MCF 10A DNA re-replication, Hoechst nuclear intensity, 48 h. Potency, µM (top dose mostly 46.1 µM), without a hit: at the highest dose activity, positive = re-replication, usual class: activators. 2.9% of 350,000 active; also: potency is read from the fitted curve at half-maximal effect; % of control where 0% means no effect; nearly all actives have a fitted effect of over 50% in size
Active calls of the source: *; i = inactive; ? = inconclusive; . = not tested or not shown. Unless noted, calls follow the shape of the dose curve; as a rule, active = well fitted curve in the direction sought with a large enough effect; inconclusive = small, poorly fitted or top-dose-only effect, or another doubt; inactive = no such curve, though single readings can be large; an effect the other way counts as inactive or inconclusive.

SMILES	SW480 rerep	KCNH2 3.1 inh	hERG WT inh	KB-V1 MDR tox	KB-3-1 tox	MCF10A rerep
COc1ccc(C(=O)/C=C2/C(=O)Nc3ccccc32)c(OC)c1	?	-2	-10	?	?	23µM*
CS(=O)(=O)N(CC(=O)Nc1ccc(S(=O)(=O)N2CCOCC2)cc1)c1ccccc1Cl	2%	-6	-13	i	i	1%
CCN1C(Br)=CCc2ccccc21	.	.	.	?	i	.
O=c1[nH]c2cc3c(cc2cc1C(c1nnnn1Cc1ccccc1)N1CCCCCC1)OCCO3 (configuration not stated)	21µM*	-9	-16	?	?	?
c1coc(CNc2nc(NCc3ccco3)c3ccccc3n2)c1	.	.	.	i	i	.
CCSc1ccc2c(c1)N(CCCN1CCN(C)CC1)c1ccccc1S2	-10%	-73*	32	i	i	?
COCCN(Cc1ccco1)C(=O)C1CCCN(c2ncnc3c2nc2n3CCCCC2)C1 (configuration not stated)	-5%	13	5	?	i	13%
Cc1nn(-c2ccccc2)nc1CNC(=O)c1ncoc1-c1ccccc1	-2%	9	-3	i	i	23µM*
Cn1ncc2c(O/N=C(\N)c3ccc(C(F)(F)F)cc3)ncnc21	7.3µM*	-10	0	?	?	?
Cc1ccc(S(=O)(=O)NCc2ccc(C(=O)N3CCc4ccccc4C3)cc2)cc1	11%	6	-1	4.6µM*	i	16%
CC(C)CCNc1nc(-c2ccco2)c2c(c1C#N)CCCC2	?	0	1	i	i	7.3µM*
COc1cc(/C=C/C(=O)N2C(=O)c3cccc(N)c3C2=O)cc(OC)c1OC	?	-8	0	i	i	9.2µM*
CCc1ccc(NC(=O)c2ccc(NC(=O)C3CCCO3)cc2)cc1 (configuration not stated)	-5%	-4	-2	23µM*	i	3%
Nc1c(Cl)cnn(-c2ccccc2)c1=O	4%	-4	1	i	i	-2%
O=C(Nc1nc(-c2cccs2)c(-c2cccs2)s1)C1CCCC1	-9%	-7	2	21µM*	?	?
COc1ccc(OC)c(CN2CCN(C(=O)[C@@H](NC(=O)c3cccc(C)c3)C(C)C)CC2)c1	7%	-20	43	9.2µM*	i	?
Cc1ccc(-c2csc(N(CC3CCCO3)C(=O)c3ccco3)n2)cc1 (configuration not stated)	?	6	13	?	?	21µM*
Cc1ccc(Sc2c(C(=O)NCc3ccccc3C)[nH]c3ccccc23)cc1	.	.	.	?	i	.
Nc1[nH]c(C(=O)c2ccccc2)c(-c2ccccc2C(F)(F)F)c1C(=O)NCCc1c[nH]c2ccccc12	.	.	.	i	?	.
Cc1cc(S(=O)(=O)Nc2cc3c(cc2NCc2ccccc2)n(C)c(=O)n3C)ccc1F	.	.	.	21µM*	i	.
O=C(NCC1CCCCC1)C1CCCN(C(=O)NC2CCCCC2)C1 (configuration not stated)	0%	-11	5	4.1µM*	?	7%
CCC(C)(c1nnnn1-c1c(C)cccc1C)N(N=O)c1cccc(C(F)(F)F)c1 (configuration not stated)	?	-6	0	16µM*	?	22%
CCOC(=O)[C@H]1[C@H]2COc3ccc(Br)cc3[C@@H]2N2C(=O)c3cc(Br)ccc3NC(=O)[C@@]12C	-3%	?	-10	i	?	-3%
Nc1c(C(=O)OCC(=O)Nc2ccc(Cl)cc2[N+](=O)[O-])[nH]c(=O)[nH]c1=O	-2%	0	-1	i	i	23µM*
CCOc1ccc(-c2nnn(CC(=O)c3cc(OC)ccc3OC)n2)cc1	6%	-19	-3	5.2µM*	15µM*	?
SMILES	SW480 rerep	KCNH2 3.1 inh	hERG WT inh	KB-V1 MDR tox	KB-3-1 tox	MCF10A rerep
O=C(Nc1ccc(F)c(Cl)c1)C1Cc2c(-c3ccco3)ccnc2O1 (configuration not stated)	.	.	.	21µM*	?	.
CC(C)N(C(=S)Nc1cc(S(=O)(=O)N2CCOCC2)ccc1Cl)c1ccccc1	-6%	5	3	i	i	-3%
COc1ccccc1NC(=O)c1nnn(Cc2ccccc2)c1NC(C)=O	-2%	-3	-7	i	i	0%
CC1CCCCN1C(=O)COC(=O)c1cc([N+](=O)[O-])ccc1N1CCOCC1 (configuration not stated)	-1%	11	-2	?	i	4%
Cc1ccc(OCc2nc(-c3ccc(Cl)cc3)n[nH]2)cc1	19%	-10	-74*	i	i	-1%
Cc1cccn2c(=O)nc(SCC(=O)NC3CCCC3)nc12	18µM*	-9	-8	i	i	0%
COC(C[C@@H]1O[C@@H]1[C@@H](O)COCc1ccccc1)OC	24%	1	-28	i	i	-10%
CCOC(=O)c1c(C)c(C(=O)NC2CCCCCC2)c(C)n1C	3%	2	3	8.2µM*	i	20%
O=C(COC(=O)C1CC(=O)N(CCc2ccccc2)C1)c1ccc[nH]1 (configuration not stated)	-6%	3	1	i	i	5%
CC(C)C(OC(=O)c1nsc(Cl)c1Cl)C(=O)NC(C)(C)C (configuration not stated)	-7%	9	2	i	i	6%
N#CC1(NC(=O)COC(=O)c2nccnc2N)CCCCC1	-6%	4	-202*	i	i	0%
CCCN(CC(=O)Nc1cc(C)on1)CC(=O)Nc1ccccc1C	-4%	6	-9	i	i	0%
O=C(c1ccccc1)N1CCN(CC(O)COCC2CC=CCC2)CC1 (configuration not stated)	-12%	-11	11	9.2µM*	i	4%
C=CCNC(=O)CSc1nc2sc3c(c2c(=O)n1CCCOC)CCC3	-3%	-2	11	i	i	6.5µM*
CC(C)(C)CC(C)(C)NCC(O)COc1ccc2c(c1)CCC2 (configuration not stated)	?	-11	3	?	21µM*	?
CCCCNC(=O)CN1CCN(Cc2ccc3cc(OC)ccc3c2)CC1	29%	-84*	-15	i	?	0%
Nc1ncc(-c2nnnn2-c2ccc(Cl)cc2)c(-c2ccc(Cl)cc2)n1	2.9µM*	-21	10	6.5µM*	5.2µM*	?
Cc1csc(SCC(=O)c2cc(C)n(Cc3cccs3)c2C)n1	1%	-10	-2	?	?	22%

Screening data: PubChem BioAssay, National Center for Advancing Translational Sciences (NCATS)
